Laboratory results from the OligoGym collection.

The sequences below were run against FANCG (assay: pooled miR-30 sensor sort-seq; sequence = guide strand). Details: shRNA.
Also: reference of the scale not given here.

Sequence	sensor-assay potency score (higher = more potent)
ATAGAGTCAAGGCATCTTGGGC	-0.699
TTTTCTGGCATCTTCCCACAGC	-0.807
TACCTCAATGAGAAACTGCGGG	-0.383
TAGTAATTCTACCTCAATGAGA	-0.931
TTGGCCTGTCGAACGAGCCGGT	-0.452
TACAACAGTGCTCTCTGTGGAT	-0.172
ATAGCTTTCTAGGTACAGGGGG	0.363
ATGAAGGCTGCTTAGTGCCTTG	-0.886
AGTAAGTGTCTCGATTACCTGG	-1.17
TATAGGAATGGTCACATTCCTA	-1.18
TAAGTGTCTCGATTACCTGGGC	-0.142
AAGTACAACAGTGCTCTCTGTG	0.113
TAGCTTTCTAGGTACAGGGGGA	-0.426
TGCTGTGTACACCTGGACCAAC	-1.61
TACACCTGGACCAACACAGGCC	0.254
TCTCTGTGGATTTCCCATCTTA	-0.461
TTGGGTAGCAGAGATGATGTGC	0.442
TAGGCTCCGCTGGATATCCTGG	-1.03
TGTGTCTCCAGCACTCTCTCTA	0.116

These sequences were tested against FANCL in the same assay as above. Details: shRNA.

Sequence	sensor-assay potency score (higher = more potent)
TAGATCAGGAGAGTGCTGCATT	-0.0519
TTAGTGAAGAGACAAACGCAGA	-1.17
TTAGTGATTCTATTGCTGCCAA	0.323
TTCTGCAGGATACTTTGCCTTC	-0.558
TAAAACTCTGTCTACTAGTTAG	-1.39
TAATCTTGCATTCTTCAGTTGT	0.333
TTATGGAAACATTATTACCTAA	-1.18
TAAGGTGGAAGTCTCTTCCCTG	0.0592
TACAATATGGACATTCACCAAA	-0.784
TTCTCTGTTGTACTATTCGATG	-1.72
TTACCTAATGCAATTCTGCGTG	-0.355
TAATAATCTTGCATTCTTCAGT	-0.383

Each sequence was assayed against FASN in the same assay as above. Details: shRNA.

Sequence	sensor-assay potency score (higher = more potent)
TTGACAGCAGCCAAGTCGCGGA	-0.675
TTCAGGAAGATAGCCATGCCGA	-1.28
TTGAGCTGAAGCCTGCAGGCAG	-0.315
TAGTAGACCGTGCAGAGCTGGG	-0.853
TACTTTCCCGTCGCATACCTGG	-1.06
TTGTACTCGGCGGAGGACGTGC	-0.733
AAGAACTCCAGGTTGTCCCTGT	0.747
TTGCACACCAGGAGGTCGGCGC	-0.835
TCGAAGAAGAAGGAGAGCCGGT	0.123
